Laboratory results as given in PubChem BioAssay AID463173 (ICCB-Longwood Screening Facility, Harvard Medical School, 2010).
The whole screen tested about 52,000 compounds, of which about 4,300 (8.3%) were called active. Cut-off read from the data, not from the text of the source: active = survival mostly below about 52% (no sharp cut-off); inactive = mostly above about 56%. The entries come from a sample that favours actives as a whole.

The molecules below were run on DeltatarO mutant (assay: growth inhibition of S. aureus wild type versus tarO mutant, primary screen, teichoic acid synthesis inhibitors, RN4220, OD600 (AID 463173)). Settings: OD600, 18 h, stronger effect = lower value, screened at 18.75 µg/mL (by protocol).
In the case of `CCOC(=O)Cn1c(=O)n(-c2ccccc2OC)c2nc(-c3ccc(C(C)C)cc3)nc(C(N)=O)c21`, the survival is reported as 86% (inactive). `CCC(=O)N1CCc2cc(Br)cc(S(=O)(=O)NCCc3cccc(C)c3)c21` was tested, and the survival was 102% (inactive). For `O=C(c1ccc(Cl)cc1)C1CCN(C(=O)N2CCOCC2)CC1`, the survival was 66% (inactive). For `Cc1cc(C)c(CSc2nnc(C)n3c2cc2occc23)c(C)c1`, the survival was 40% (active). With `CCc1ccccc1NC(=O)C1CCN(c2cnccn2)CC1` the survival was 43% (inactive). `COc1cccc(NC(=O)Nc2ccc3c(c2)N(C)C(=O)c2ccccc2S3)c1` was tested, and the survival was 51% (inactive). In the case of `CC(C)NC(=O)c1nc2ccccc2s1`, the survival is reported as 88% (inactive). `CC(=O)c1ccc(NC(=O)CSc2ccc3nc(-c4ccccc4)cn3n2)cc1` was tested, and the survival was 89% (inactive). In the case of `Cc1ccccc1CN1CCc2nc(N3CCN(c4ncccn4)CC3)ncc2C1`, the survival is reported as 88% (inactive). For `CC(C(=O)Nc1ccccc1C(F)(F)F)n1nnc2sc3c(c2c1=O)CCCC3` (stereo unspecified), the survival was 81% (inactive). `CCOC(=O)c1cnc(SCC)[nH]c1=O` was tested, and the survival was 41% (active). In the case of `Fc1ccc(Nc2c(-c3ccco3)nc3ccccn23)cc1`, the survival is reported as 53% (inactive). With `COc1ccc(CNC(=O)c2cc(-c3ccc(C)cc3)nc3n[nH]c(-c4ccc(Br)cc4)c23)cc1` the survival was 74% (inactive). For `CCc1ccc(OCC(=O)N(Cc2ccc(Cl)cc2)C2CCS(=O)(=O)C2)cc1` (stereo unspecified), the survival was 57% (active). `CSc1ccc(CCNC(=O)c2ccc(-c3nc(COc4ccc(C)cc4)c(C)o3)cc2)cc1` was tested, and the survival was 82% (inactive). With `CCOCCCNC(=O)C(Cc1ccccc1)NS(=O)(=O)c1ccc2c(c1)c(=O)n(C)c(=O)n2C` (stereo unspecified) the survival was 88% (inactive). For `Cc1ccc(-n2ncc3c(N4CCN(C)CC4)ncnc32)cc1C`, the survival was 89% (inactive). `Cc1ccc(S(=O)(=O)N(CC(=O)Nc2ccc(C(C)C)cc2)Cc2ccccc2)cc1` was tested, and the survival was 54% (inactive). For `CCCN1CCN(C(=O)Cn2ncc3c4ccccc4n(Cc4cccc(Cl)c4)c3c2=O)CC1`, the survival was 72% (inactive). In the case of `CC(C)c1ccc(OC(=O)c2cc(-c3ccccc3)on2)cc1`, the survival is reported as 109% (inactive). `CCc1nn(CC(=O)NCCc2ccc(Cl)cc2)c(=O)c2cc3c(OC)cccc3n12` was tested, and the survival was 75% (inactive). With `COc1ccc(C(=O)Nc2nnc(S(=O)(=O)N3CCN(c4ccc(C)cc4)CC3)s2)cc1` the survival was 48% (active). With `CCc1ccc(CN(C(=O)c2nc(SC)ncc2Cl)C2CCS(=O)(=O)C2)cc1` (stereo unspecified) the survival was 71% (inactive). For `Cc1ccc(Cl)cc1NC(=O)CCC(=O)NCc1ccco1`, the survival was 74% (inactive). With `Cc1c(C(=O)OCc2ccccc2)[nH]c2c1C(=O)CC(c1ccc(C(C)(C)C)cc1)C2` (stereo unspecified) the survival was 91% (inactive). `Cc1ccccc1NC(=O)c1c(C)oc2ccc(O)c(CN(C)Cc3ccccc3)c12` was tested, and the survival was 81% (inactive). For `COc1ccc(CNC(=O)CSc2nc(-c3ccc(OC)cc3)cc(C(F)(F)F)n2)cc1`, the survival was 83% (inactive). In the case of `Cc1cc(C)n(-c2nc(C)c(C)c(=O)n2CC(=O)Nc2ccc(Cl)c(Cl)c2)n1`, the survival is reported as 82% (inactive). `CCOc1ccc(Nc2c(S(=O)(=O)c3ccc(C)cc3)cnc3ccc(OC)cc23)cc1` was tested, and the survival was 59% (inactive). With `COc1cc(OC)c(OC)cc1CN1CCN(S(=O)(=O)c2ccc(NC(C)=O)cc2)CC1` the survival was 79% (inactive). For `COc1ccc(CCNC(=O)c2ccc3c(c2)CCN3S(=O)(=O)c2ccccc2)cc1`, the survival was 44% (active). With `CC1CC(C(F)F)n2nc(C(=O)Nc3sc4c(c3C#N)CCC(C(C)(C)C)C4)nc2N1` (stereo unspecified) the survival was 103% (inactive). For `COc1cc(Cl)c(C)cc1NC(=O)c1cn(CC(C)C)c(=O)c2cc(OC)c(OC)cc12`, the survival was 42% (active). With `CCn1c(=O)c2cc(C(=O)N3CCN(c4cccc(OC)c4)CC3)sc2c2ccccc21` the survival was 53% (active). For `Cc1ccc(NC(=O)c2cc(S(=O)(=O)NC3CCCCCC3)ccc2F)cc1F`, the survival was 92% (inactive). With `COc1ccc(Cl)cc1NC(=O)CSc1cc(C)[nH]c(=O)n1` the survival was 80% (inactive). `O=C(c1ccccc1Cl)N1CCCCC1CCN1CCCCC1` (stereo unspecified) was tested, and the survival was 100% (inactive). `Cc1ccc(CNC(=O)c2ccc3c(c2)CCN3S(=O)(=O)c2ccccc2)cc1` was tested, and the survival was 37% (active). With `CCOc1ccccc1NC(=O)C1CCN(S(=O)(=O)c2cc(Br)cc3c2N(C(C)=O)CC3)CC1` the survival was 69% (inactive). With `CCOc1ccc(CNC(=O)c2ccc3c(c2)nc2n3CCOC2)cc1OC` the survival was 6% (active). `O=C(Nc1ccccc1C(F)(F)F)c1ccc2oc(=O)c(S(=O)(=O)c3ccc(F)cc3)cc2c1` was tested, and the survival was 89% (inactive). In the case of `COc1ccc(NC(=O)c2ccco2)cc1NC(=O)c1ccc(OC(C)C)cc1`, the survival is reported as 121% (inactive). For `COc1ccccc1Nc1c2c(nc3ccc(NC(=O)/C=C/c4cccc(OC)c4OC)cc13)CCCC2`, the survival was 74% (inactive). In the case of `COc1ccccc1N1CCN(C(=O)c2cnn(-c3ccc(F)cc3F)c2C2CCNCC2)CC1`, the survival is reported as 32% (active). In the case of `COc1cccc(CNC(=O)c2c3c(nc4ccccc24)C(=O)N(C2CCCCC2)C3)c1`, the survival is reported as 46% (active). With `O=c1n(Cc2cccc(F)c2)c2ccccc2c2nc(-c3ccccc3)nn12` the survival was 33% (active). For `CC(C)Oc1ccc(CNC(=O)c2cnc3sc(N4CCCCC4)nn3c2=O)cc1`, the survival was 124% (inactive). For `O=S(=O)(Nc1nc2n(n1)C(c1ccc(F)cc1)C=C(c1ccccc1)N2)c1ccc(Cl)cc1` (stereo unspecified), the survival was 10% (active). For `Cc1ccc(-n2c3c(cc(-c4nc(-c5ccc(Cl)cc5)cs4)c2=O)C(=O)CC(C)(C)C3)cc1`, the survival was 79% (inactive). For `CN(C)S(=O)(=O)N1CCC(n2c(C(F)(F)F)nc3cccnc32)CC1`, the survival was 94% (inactive). For `COc1ccc(C(=O)Oc2c(Sc3ccccc3)c(C)nn2-c2ccccc2)c(OC)c1`, the survival was 114% (inactive). `O=C(c1ccco1)N1CCN(c2c3c(nc4cc(-c5cccc(F)c5)nn24)CCCC3)CC1` was tested, and the survival was 70% (inactive). With `CCOc1ccccc1NC(=O)CCNS(=O)(=O)c1cccc2nonc12` the survival was 45% (active). `COC(=O)c1ccc(NC(=O)c2cc(=O)c3ccc(C)cc3o2)cc1` was tested, and the survival was 96% (inactive). For `CCn1c(NCc2ccc(OC)c(OC)c2)nc2ccccc21`, the survival was 116% (inactive). `COC(=O)c1cc(NC(=O)Cn2nc(C)n3cccc3c2=O)cc(C(=O)OC)c1` was tested, and the survival was 87% (inactive). `CC(=O)Nc1ccc(-c2cc(C(=O)O)c3c(-c4ccccc4)[nH]nc3n2)cc1` was tested, and the survival was 56% (inactive). For `CCOc1ccc(CNC(=O)c2ccc3c(Cl)c4c(nc3c2)CCCC4)cc1`, the survival was 75% (inactive). In the case of `O=C1CCCCCN1Sc1ccccc1`, the survival is reported as 48% (active). With `CC(C)COC(=O)/C(C#N)=C\c1ccc(-c2ccccc2Cl)o1` the survival was 67% (inactive). With `Cc1ccc2onc(CC(=O)N3CCN(c4ccccc4)CC3)c2c1` the survival was 40% (active). In the case of `COc1cccc(C(=O)Nc2nc(-c3nnn(-c4cccc(Cl)c4C)c3C)ns2)c1`, the survival is reported as -5% (active). With `Cc1ccc2c(=O)c(C(=O)c3cccc(Cl)c3)cn(CC(=O)Nc3ccc4c(c3)OCCO4)c2n1` the survival was 80% (inactive). With `Cc1ccc(CNC(=O)Cn2c(-c3cccs3)cc3cc(Cl)ccc32)cc1` the survival was 79% (inactive). In the case of `CC(C)c1ccc(C2c3c(-c4ccccc4O)n[nH]c3C(=O)N2Cc2ccncc2)cc1` (stereo unspecified), the survival is reported as 88% (inactive). For `COc1ccccc1N1CCN(C(=O)c2cc3c(=O)oc4ccccc4c3s2)CC1`, the survival was 169% (inactive). `Cc1cc(C)cc(NS(=O)(=O)c2ccc3[nH]cc(C(=O)N(C)Cc4ccccc4)c(=O)c3c2)c1` was tested, and the survival was 102% (inactive). For `CC1=Nc2cc(C(=O)NC3CCCC3)ccc2Sc2ccc(C)cc21`, the survival was 59% (inactive). With `Cc1nc(SCC(=O)Nc2ccc(Br)cc2)[nH]c(=O)c1Cc1ccccc1` the survival was 59% (inactive). In the case of `Cc1cccc(OCC(=O)Nc2ccc(-c3nc4ccccc4o3)cc2)c1C`, the survival is reported as 52% (active). In the case of `COc1ccccc1C(=O)Nc1ccc(OCc2cc(=O)n3cc(C)sc3n2)cc1`, the survival is reported as 130% (inactive). With `CCN1CCN(CCC(=O)Nc2ccc3c(c2)CCC3)CC1` the survival was 95% (inactive). With `CCN(CCCNC(=O)Cn1ncc2c([nH]c3ccc(C)cc32)c1=O)c1ccccc1` the survival was 115% (inactive). For `CCCCn1c(=O)c2oc3ccccc3c2n(Cc2ccccc2C)c1=O`, the survival was 55% (inactive). With `COC(=O)c1cc2oc3ccccc3c2n1CC(=O)Nc1ccc(OC)c(OC)c1` the survival was 79% (inactive). In the case of `COc1ccc(NC(=O)C(Cc2ccccc2)n2cccc2)c(OC)c1` (stereo unspecified), the survival is reported as 67% (inactive). `Cc1ccc(CNC(=O)Cc2c(C)c3c(cc(C)c4c(C)coc43)oc2=O)cc1` was tested, and the survival was 100% (inactive). `Cc1ccc2c(=O)cc(C(=O)Nc3sc4c(c3C(=O)NCc3ccco3)CCCC4)oc2c1C` was tested, and the survival was 80% (inactive). With `Cc1ccccc1-c1nc(CN2CCCC(C(=O)NCc3ccc(Cl)cc3)C2)c(C)o1` (stereo unspecified) the survival was 61% (inactive). In the case of `COc1cc(C(=O)N2CCN(c3ccc(Nc4ccccc4)nn3)CC2)cc(OC)c1OC`, the survival is reported as 80% (inactive). `Cc1cccc(CN2CCC(CNC(=O)c3c(C)oc4ncnc(N5CCCCC5)c34)CC2)c1` was tested, and the survival was 77% (inactive). With `Cc1ccccc1OCc1ccc(-c2nc(C#N)c(NCCCN(C)C)o2)o1` the survival was 59% (inactive). In the case of `CCOCCCNC(=O)c1cc2c(=O)n(C)c3ccccc3c2n1C`, the survival is reported as 86% (inactive). `CCN(CC)S(=O)(=O)c1ccc2c(c1)c(=O)c(C(=O)NCc1ccccc1OC)cn2C` was tested, and the survival was 71% (inactive). With `CCOC(=O)CSc1nc2c(sc3ccccc32)c(=O)n1CCO` the survival was -5% (active). In the case of `COc1ccc(NC(=O)Cn2c(=O)n(CCCC(=O)NCCc3ccc(C)cc3)c(=O)c3ccccc32)cc1Cl`, the survival is reported as 97% (inactive). In the case of `COc1ccc(CCNC(=O)CCCn2nc(C)c3sc4ccccc4c3c2=O)cc1OC`, the survival is reported as 83% (inactive). `COC(=O)c1ccc(NC(=O)CSc2nc(=O)[nH]c3c2CCCC3)cc1` was tested, and the survival was 75% (inactive). `COc1cccc(CNC(=O)Cn2c(=O)n3nc(-c4cccc(C)c4)nc3c3ccccc32)c1` was tested, and the survival was 93% (inactive). For `CCOc1ccc(-c2cc(C(=O)NCCc3ccc(C)cc3)c3ccccc3n2)cc1`, the survival was 52% (active). With `COc1ccc(-c2ccc(=O)n(CC(=O)Nc3ccc(N(C)C)cc3)n2)cc1` the survival was 90% (inactive).
